Compounds without any hit were thinned out: in the full panel of roughly 83,000, 20% have a hit.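 How to read the values: 0–100, growth inhibition (40 = 60% inhibited); 0, no net growth; -100 to 0, cell death (-40 = 40% of starting cells died; -100 = all dead).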 Values without a mark were called inactive. Active and inactive are the calls of the source. The calls were made as follows: active = growth percent below 10; inactive = the rest.

One assay concerns OVCAR-3 ovarian. Nature of the assay: NCI-60 one-dose screen, 48 h (100 = growth as untreated, 0 = no growth, -100 = all killed). As to conditions: 10 µM unless noted.
On to `N#CC(C#N)C(C#N)C#N`, for which the growth was 104%.

Regarding `COc1ccc(C2=NN(C(C)=O)C(c3c(C)nn(-c4ccccc4)c3N3CCOCC3)C2)cc1` (stereo not given), the growth is 104%.

Consider `CCSc1nc(-c2ccco2)n2nc(-c3ccco3)cc2n1`, for which the growth was 105%.

In the case of `O=C(Nc1ccc2c(c1)C(=O)c1ccccc1-2)c1ccccc1`, the growth is 79.5%.

Take `CN(C)c1ccc(-c2nc3ncc(Br)cc3o2)cc1`: the growth was 112%.

As for `c1ccc(COc2ccc(Nc3ncnc4c3cnn4-c3ccccc3)cc2)cc1`, the growth is 113%.

Turning to `Cc1ccccc1NC(=O)N/C(N)=N/c1nc2ccccc2s1`, the growth was 1.83% (active).

Consider `Cc1ccc(C2=NNC(c3sc(Cl)nc3Cl)C2)cc1` (stereo not given), for which the growth is 101%.

On to `N#Cc1ccccc1C#Cc1ccccc1C#Cc1ccc(OCCCCCCOc2ccc(C#Cc3ccccc3C#Cc3ccccc3C#N)cc2)cc1`, for which the growth was 126%.

In the case of `C=CCN(/C=C/CN(CC=C)CC=C)CC=C`, the growth is 105%.

On to `C[C@@H]1CN(c2nc3c(cc2F)c(=O)c(C(=O)O)cn3C(C)(C)C)C[C@H](C)N1`, for which the growth was 104%.

`CCN(CC)c1ccc(N=C2C=CC(=O)C=C2NC(C)=O)cc1`: the growth is 74.2%.

As to `COc1ccc(NS(=O)(=O)N2CCCCC2)cc1`, the growth is 107%.

Consider `COc1cc(/C=C2\CN(S(=O)(=O)c3ccc(C)cc3)C/C(=C\c3cc(CN4CCOCC4)c(O)c(OC)c3)C2=O)cc(CN2CCOCC2)c1O`, for which the growth was -17.3% (active).

Take `Cc1ccc(C2=Nc3c(ccc4c(C)c(C)c(=O)oc34)OC2)cc1`: the growth is 107%.

For the compound `NC(=O)c1cc(Cl)ccc1NC(=O)c1ccccc1-c1ccccc1`, the growth was -30.7% (active).

`CC12CCC3C(=CCc4cc(O)ccc43)C1CCC2=O` (stereo not given): the growth was 111%.

As for `CCOC(=O)OCC(=O)[C@@]1(O)CC[C@H]2[C@@H]3CCC4=CC(=O)CC[C@]4(C)[C@H]3[C@@H](O)C[C@@]21C`, the growth was 112%.

For the compound `O=C1NCCc2c1noc2-c1ccccc1`, the growth is 113%.

As for `O=C1C=CC(=O)N1c1ccccc1N1C(=O)C=CC1=O`, the growth was 103%.

As to `Cc1cnc2nc(-c3ccc(N(C)C)cc3)cn2c1`, the growth was 107%.

In the case of `Cc1n(Cc2ccc3ccccc3c2)c2ccccc2[n+]1Cc1ccc2ccccc2c1`, the growth is -78.1% (active).

Regarding `CC1C(=O)NC2=Nc3ccccc3C(=O)NN21` (stereo not given), the growth is 116%.

On to `CC(C)N(Cc1ccccc1)c1c(S)ssc1=S`, for which the growth is 28.1%.

For `COc1cc(C2CC(c3ccc(C)cc3)=NN2C=O)ccc1OCCN(C)C` (stereo not given), the growth was 103%.

Consider `CCN(CC)CCSc1ncnc2c1cnn2-c1ccc(S(N)(=O)=O)cc1`, for which the growth was 84.4%.

The test system of another assay is HS 578T breast. Described as above. As to conditions: 10 µM unless noted.
Take `COc1cc(NC(=O)NCc2ccco2)ccc1-c1ccc(NC(=O)NCc2ccco2)cc1OC`: the growth was 59.4%.

With `COc1cnc2c(c1)C(=O)c1c-2n(CCCN2CCC(O)CC2)c(=O)c2cc(F)ccc12`, the growth was 27.7%.

Turning to `CCOC(=O)C1=CCC(n2cc(C)c(=O)[nH]c2=O)O1` (stereo not given), the growth was 104%.

Take `CCSc1nc(Nc2ccc(S(=O)(=O)Nc3ccon3)cc2)c(C#N)c(-c2cccc(Br)c2)n1`: the growth was 105%.

Regarding `C[C@H]1O[C@@H](O[C@H]2[C@@H](O)C[C@H](O[C@H]3[C@@H](O)C[C@H](O[C@H]4CC[C@]5(C)C6C[C@@H](O)[C@]7(C)[C@@H](C8=CC(=O)OC8)CC[C@]7(O)C6CC[C@@H]5C4)O[C@@H]3C)O[C@@H]2C)C[C@H](O)[C@@H]1O` (stereo not given in full), the growth was -9.01% (active).

Take `Cc1ccc(NC(=O)c2sc3nc4c(cc3c2N)C(=O)CCC4)cc1`: the growth is 107%.

Consider `COc1ccc(-c2nnc3c4[nH]cnc4ncn23)c(OC)c1`, for which the growth is 54.4%.

Consider `Cc1ccc(N/N=C(/C(=O)c2ccc(Cl)cc2)c2nc(C)cc(=O)[nH]2)cc1`, for which the growth was 99.9%.

Turning to `Cc1ccc(/C=C/C(=O)c2ccc(F)cc2)s1`, the growth is 102%.

Turning to `CNNc1ncnc2c1cnn2-c1ccc(S(N)(=O)=O)cc1`, the growth was 104%.

For `OC(c1cc(-c2cccc(Cl)c2)nc2ccccc12)C1CCCCN1` (stereo not given), the growth is 34.9%.

As for `COc1ccc2c(c1)sc1nc(-c3ccc(Br)cc3)cn12`, the growth was 125%.

Consider `COc1ccccc1NC(=O)c1sc2nc3c(cc2c1N)C(=O)CCC3`, for which the growth was 65.6%.

As for `N#CC(C#N)C(C#N)C#N`, the growth is 102%.

Consider `COc1ccc(C2=NN(C(C)=O)C(c3c(C)nn(-c4ccccc4)c3N3CCOCC3)C2)cc1` (stereo not given), for which the growth was 96.7%.

For the compound `CCSc1nc(-c2ccco2)n2nc(-c3ccco3)cc2n1`, the growth is 96.2%.

`O=C(Nc1ccc2c(c1)C(=O)c1ccccc1-2)c1ccccc1`: the growth is 90.6%.

Turning to `CN(C)c1ccc(-c2nc3ncc(Br)cc3o2)cc1`, the growth was 97.2%.

For `c1ccc(COc2ccc(Nc3ncnc4c3cnn4-c3ccccc3)cc2)cc1`, the growth is 109%.

In the case of `Cc1ccccc1NC(=O)N/C(N)=N/c1nc2ccccc2s1`, the growth was 42.1%.

Take `Cc1ccc(C2=NNC(c3sc(Cl)nc3Cl)C2)cc1` (stereo not given): the growth was 116%.

As for `N#Cc1ccccc1C#Cc1ccccc1C#Cc1ccc(OCCCCCCOc2ccc(C#Cc3ccccc3C#Cc3ccccc3C#N)cc2)cc1`, the growth is 110%.

Consider `C=CCN(/C=C/CN(CC=C)CC=C)CC=C`, for which the growth was 109%.

As for `C[C@@H]1CN(c2nc3c(cc2F)c(=O)c(C(=O)O)cn3C(C)(C)C)C[C@H](C)N1`, the growth is 67.2%.

With `CCN(CC)c1ccc(N=C2C=CC(=O)C=C2NC(C)=O)cc1`, the growth was 104%.

For `COc1ccc(NS(=O)(=O)N2CCCCC2)cc1`, the growth is 108%.

Turning to `COc1cc(/C=C2\CN(S(=O)(=O)c3ccc(C)cc3)C/C(=C\c3cc(CN4CCOCC4)c(O)c(OC)c3)C2=O)cc(CN2CCOCC2)c1O`, the growth is 27.3%.

Take `Cc1ccc(C2=Nc3c(ccc4c(C)c(C)c(=O)oc34)OC2)cc1`: the growth is 110%.

For the compound `NC(=O)c1cc(Cl)ccc1NC(=O)c1ccccc1-c1ccccc1`, the growth is 33.8%.

For the compound `CC12CCC3C(=CCc4cc(O)ccc43)C1CCC2=O` (stereo not given), the growth was 104%.

Consider `CCOC(=O)OCC(=O)[C@@]1(O)CC[C@H]2[C@@H]3CCC4=CC(=O)CC[C@]4(C)[C@H]3[C@@H](O)C[C@@]21C`, for which the growth is 123%.

For the compound `O=C1NCCc2c1noc2-c1ccccc1`, the growth is 111%.

Take `O=C1C=CC(=O)N1c1ccccc1N1C(=O)C=CC1=O`: the growth is 104%.

Take `Cc1cnc2nc(-c3ccc(N(C)C)cc3)cn2c1`: the growth was 109%.

As for `Cc1n(Cc2ccc3ccccc3c2)c2ccccc2[n+]1Cc1ccc2ccccc2c1`, the growth is -0.489% (active).

Consider `CC1C(=O)NC2=Nc3ccccc3C(=O)NN21` (stereo not given), for which the growth is 108%.

With `CC(C)N(Cc1ccccc1)c1c(S)ssc1=S`, the growth is 6.03% (active).

With `COc1cc(C2CC(c3ccc(C)cc3)=NN2C=O)ccc1OCCN(C)C` (stereo not given), the growth was 87.5%.

Take `CCN(CC)CCSc1ncnc2c1cnn2-c1ccc(S(N)(=O)=O)cc1`: the growth was 103%.

For the origin of these results see PubChem BioAssay (NCI).
